According to PubChem BioAssay (NCI):
About 83,000 compounds went through this panel and 20% of them were active in at least one assay; those are over-represented in the sample as a whole.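 Treatment: one concentration, 48 hours, 96-well format. Scoring: percent growth, with anything below 10 considered active.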 The source made the active and inactive calls.

Columns and labels:
Assay in all cases: NCI-60 one-dose screen, 48 h (100 = growth as untreated, 0 = no growth, -100 = all killed)
Conditions in all cases: 10 µM unless noted
BT-549 breast = tested on: BT-549 breast
MDA-MB-435 melanoma = tested on: MDA-MB-435 melanoma
SW-620 colon = tested on: SW-620 colon
MCF7 breast = tested on: MCF7 breast
HCT-116 colon = tested on: HCT-116 colon
HCC-2998 colon = tested on: HCC-2998 colon
KM12 colon = tested on: KM12 colon

Measured: growth

Cn1c2c(c3ccc(-c4ccn[nH]4)cc3c1=O)C(=O)c1ccccc1-2
active: MCF7 breast 9.04%
inactive: BT-549 breast 50.5% | MDA-MB-435 melanoma 77.6% | SW-620 colon 31.1% | HCT-116 colon 21.9% | HCC-2998 colon 79.8% | KM12 colon 15.7%

O=C1c2ccccc2C(=O)c2c1oc1c2c(=O)[nH]c2ccccc21
inactive: BT-549 breast 73.9% | MDA-MB-435 melanoma 83.7% | SW-620 colon 89.2% | MCF7 breast 48.8% | HCT-116 colon 55.5% | HCC-2998 colon 103% | KM12 colon 66.2%

CN(C)C1=NCCN1
inactive: BT-549 breast 97.5% | MDA-MB-435 melanoma 110% | SW-620 colon 106% | MCF7 breast 97.2% | HCT-116 colon 98.7% | HCC-2998 colon 101% | KM12 colon 100%

COc1ccc2[nH]c(=O)c(/C=C/C(=O)/C=C/c3ccc(O)c(OC)c3)cc2c1
inactive: MCF7 breast 13%
active: BT-549 breast -22.8% | MDA-MB-435 melanoma -30% | SW-620 colon -24.8% | HCT-116 colon -86.7% | HCC-2998 colon -74% | KM12 colon -45%

Cc1c(Br)cccc1NC(=O)c1sc2nc3c(cc2c1N)CN(Cc1ccccc1)CC3
active: MDA-MB-435 melanoma -42.9%
inactive: BT-549 breast 29.3% | SW-620 colon 18.4% | MCF7 breast 14.9% | HCT-116 colon 16.8% | HCC-2998 colon 41.1% | KM12 colon 23.5%

COC(=O)c1ccc2c(c1)n(Cc1ccc3ccccc3c1)c[n+]2Cc1ccc2ccccc2c1
inactive: BT-549 breast 56.7% | SW-620 colon 37.6% | MCF7 breast 29.2% | HCT-116 colon 32% | HCC-2998 colon 33.9%
active: MDA-MB-435 melanoma 4.2% | KM12 colon -8.69%

COc1ccc2oc(=O)cc(-c3nc4ccc(N)cc4[nH]3)c2c1
inactive: BT-549 breast 77.1% | MDA-MB-435 melanoma 106% | SW-620 colon 103% | MCF7 breast 77.2% | HCT-116 colon 88.6% | HCC-2998 colon 97.9% | KM12 colon 87.7%

Nc1c(C(=O)Nc2ccccc2Cl)sc2nc3c(cc12)CN(Cc1ccccc1)CC3
inactive: BT-549 breast 93.8% | MDA-MB-435 melanoma 107% | SW-620 colon 94.1% | MCF7 breast 92.9% | HCT-116 colon 103% | HCC-2998 colon 96.5% | KM12 colon 96.1%

C=C(C)[C@@H]1CC[C@]2(C(=O)O)CC[C@]3(C)[C@H](CC[C@@H]4[C@@]5(C)C[C@@H](CC#Cc6ccccc6C)C(=O)C(C)(C)[C@@H]5CC[C@]43C)[C@@H]12
inactive: BT-549 breast 43.4% | MDA-MB-435 melanoma 55.5% | SW-620 colon 25.7% | MCF7 breast 15.3% | HCT-116 colon 12.5% | HCC-2998 colon 31.7% | KM12 colon 20.3%

Clc1ccc2c(NCCCNC3CCCCC3)ccnc2c1
inactive: BT-549 breast 107% | MDA-MB-435 melanoma 84.6% | SW-620 colon 111% | MCF7 breast 90.7% | HCT-116 colon 64.5% | HCC-2998 colon 91.3% | KM12 colon 101%

COc1cc(C2=NN(C(C)=O)C(c3cccc(Nc4ccnc5cc(C(F)(F)F)ccc45)c3)C2)cc(OC)c1OC (stereo not drawn)
inactive: BT-549 breast 46.2% | MDA-MB-435 melanoma 56.6% | SW-620 colon 66.1% | MCF7 breast 37.9% | HCT-116 colon 48.4% | HCC-2998 colon 72.2% | KM12 colon 64.8%

COc1ccc(-c2cn(-c3ccc(Cl)cc3)c(=S)[nH]2)cc1OC
inactive: BT-549 breast 78.6% | MDA-MB-435 melanoma 86.1% | SW-620 colon 114% | MCF7 breast 72.2% | HCT-116 colon 32.2% | HCC-2998 colon 79.2% | KM12 colon 70.2%

COc1ccc(C(=O)c2cc(OC)c(OC)c(OC)c2)cc1OC(=O)CCl
active: MDA-MB-435 melanoma -13.2% | KM12 colon 7.22%
inactive: BT-549 breast 16.2% | SW-620 colon 29.9% | MCF7 breast 15.9% | HCT-116 colon 10.7% | HCC-2998 colon 26.3%

CCN(CC)c1ccc2c(c1)Oc1nc(N)c(C#N)c(N)c1C2Sc1ccc(OC)cc1 (stereo not drawn)
active: BT-549 breast -0.405% | MDA-MB-435 melanoma -26.8% | SW-620 colon -8.27% | MCF7 breast 0.303% | HCT-116 colon 2.7% | HCC-2998 colon -49.2% | KM12 colon -33%

Nn1c(SCC(=O)Nc2ccc(Cl)cc2)nnc1-c1cc(F)c(Cl)cc1Cl
inactive: BT-549 breast 114% | MDA-MB-435 melanoma 97.3% | SW-620 colon 92% | MCF7 breast 72.3% | HCT-116 colon 83.1% | HCC-2998 colon 93.2% | KM12 colon 72.8%

O=C1NN(c2ccccc2)C(c2ccc(Cl)cc2)N2CCC[C@H]12 (stereo partly drawn)
inactive: BT-549 breast 117% | MDA-MB-435 melanoma 99.2% | SW-620 colon 87.3% | MCF7 breast 79.9% | HCT-116 colon 99.7% | HCC-2998 colon 88.1% | KM12 colon 94.9%

O=C(Nc1cc(Nc2ncccc2-c2ncnc3nc[nH]c23)ccc1F)c1cc(C(F)(F)F)cc(C(F)(F)F)c1
active: BT-549 breast -25.2% | MDA-MB-435 melanoma 6.76% | MCF7 breast -2.67% | HCT-116 colon -43% | HCC-2998 colon -83.4% | KM12 colon -55.9%
inactive: SW-620 colon 13.1%

COC(=O)c1cc2c3c(cc(O)c2[nH]1)N(C(=O)C1Cc2cc(OC)c(OC)c(OC)c2N1)CC3CCl (stereo not drawn)
active: BT-549 breast -84.6% | MDA-MB-435 melanoma -14% | SW-620 colon -10.8% | MCF7 breast -5.51% | HCT-116 colon -63.3% | HCC-2998 colon -73.2% | KM12 colon -29.4%

OCCNc1nc(NCCO)nc(Nc2ccc(C3=NN(c4cc(Cl)cc(Cl)c4)C(c4ccc(Cl)cc4)C3)cc2)n1 (stereo not drawn)
inactive: BT-549 breast 52.1% | SW-620 colon 23.4% | HCC-2998 colon 27.1% | KM12 colon 19.3%
active: MDA-MB-435 melanoma -15.8% | MCF7 breast 3.94% | HCT-116 colon 4.84%

Cc1ccc2nc3nc4ccc[nH]c4cc3c2c1
inactive: BT-549 breast 93.2% | MDA-MB-435 melanoma 106% | SW-620 colon 108% | HCT-116 colon 97.1% | HCC-2998 colon 63.7% | KM12 colon 47.8%
active: MCF7 breast 2.23%

N#CC1(C#N)C2=C(CCCC2)NC(c2c(F)cccc2Cl)C1(C#N)C#N (stereo not drawn)
inactive: BT-549 breast 60.4% | MDA-MB-435 melanoma 18% | SW-620 colon 48.8% | MCF7 breast 21.1% | HCT-116 colon 52.7% | HCC-2998 colon 97.6% | KM12 colon 73.3%

O=C(N/N=C/C[C@@H]1[C@@H](/C=C/[C@@H](O)COc2cccc(Cl)c2)[C@H](O)C[C@@H]1O)c1ccncc1
inactive: BT-549 breast 95.3% | MDA-MB-435 melanoma 99.8% | SW-620 colon 94.2% | MCF7 breast 99.1% | HCT-116 colon 92.7% | HCC-2998 colon 104% | KM12 colon 105%

Cc1nccc2c3ccc(OCc4cn(-c5ccccc5)nn4)cc3n(CCCc3ccccc3)c12
inactive: BT-549 breast 81.3% | MDA-MB-435 melanoma 87.7% | SW-620 colon 69% | MCF7 breast 51.3% | HCT-116 colon 54% | HCC-2998 colon 102% | KM12 colon 78%

O=c1[nH]c2ccccc2cc1-c1nc2ccncc2[nH]1
inactive: BT-549 breast 91.3% | MDA-MB-435 melanoma 82.8% | SW-620 colon 88.4% | MCF7 breast 57.2% | HCT-116 colon 63.2% | HCC-2998 colon 93.3% | KM12 colon 22.8%

CC(/C=C/c1ccccc1)=N/NC(=O)c1ccncc1
inactive: BT-549 breast 105% | MDA-MB-435 melanoma 106% | SW-620 colon 98.7% | MCF7 breast 93.6% | HCT-116 colon 92.7% | HCC-2998 colon 107% | KM12 colon 105%

C=C1C(=O)O[C@H]2[C@H]1CC/C(COC(=O)NCc1nc3ccccc3[nH]1)=C\CC[C@@]1(C)O[C@@H]21
inactive: BT-549 breast 86.7% | MDA-MB-435 melanoma 63.1% | SW-620 colon 25.2% | MCF7 breast 36.5% | HCT-116 colon 47.5% | HCC-2998 colon 104% | KM12 colon 99.3%

Cc1cc(C)c(NC(=O)c2sc3nc4c(cc3c2N)CCCCCC4)c(C)c1
active: MDA-MB-435 melanoma 4.56%
inactive: BT-549 breast 53.6% | SW-620 colon 36.2% | MCF7 breast 24.3% | HCT-116 colon 57.3% | HCC-2998 colon 84.7% | KM12 colon 49%

O=C(/C(=C/c1ccc([N+](=O)[O-])cc1)SCc1ccccc1)c1ccc(Cl)cc1
inactive: BT-549 breast 89.2% | MDA-MB-435 melanoma 85.7% | HCT-116 colon 30.5% | HCC-2998 colon 97.3% | KM12 colon 65.6%
active: SW-620 colon 4.23% | MCF7 breast 7.72%

c1ccc2nc(N3CCOCC3)c(N3CCCCC3)nc2c1
inactive: BT-549 breast 109% | MDA-MB-435 melanoma 106% | SW-620 colon 104% | MCF7 breast 93.8% | HCT-116 colon 102% | HCC-2998 colon 103% | KM12 colon 101%

COc1cc2nc3c(=O)n(-c4ccc(C#N)cc4)cnn3c(=O)c2cc1OC
inactive: BT-549 breast 102% | MDA-MB-435 melanoma 98.5% | SW-620 colon 95.3% | MCF7 breast 103% | HCT-116 colon 101% | HCC-2998 colon 97% | KM12 colon 91.7%

Cc1cccc(C)c1Nc1nnc(-c2ccc(F)cc2)o1
inactive: BT-549 breast 107% | MDA-MB-435 melanoma 103% | SW-620 colon 98.1% | MCF7 breast 96.6% | HCT-116 colon 101% | HCC-2998 colon 99.4% | KM12 colon 89.2%

COc1cccc2c1-c1ccccc1C2=O
active: BT-549 breast -0.0616% | MDA-MB-435 melanoma -48.2%
inactive: SW-620 colon 26.7% | MCF7 breast 24% | HCT-116 colon 12.9% | HCC-2998 colon 30.8% | KM12 colon 36%

CC(=O)[C@@H]1CC[C@]2(C(=O)O)CC[C@]3(C)[C@H](CC[C@@H]4[C@@]5(C)Cc6c([nH]c7ccccc67)C(C)(C)[C@@H]5CC[C@]43C)[C@@H]12
inactive: BT-549 breast 71.9% | MDA-MB-435 melanoma 81.2% | SW-620 colon 54.5% | MCF7 breast 38.6% | HCT-116 colon 43.5% | HCC-2998 colon 80.5% | KM12 colon 42.2%

C=C1C(=O)O[C@H]2[C@H]1CC/C(COC(=O)c1cccnc1N)=C\CC[C@@]1(C)O[C@@H]21
inactive: HCC-2998 colon 35.3% | KM12 colon 13.4%
active: BT-549 breast -37.2% | MDA-MB-435 melanoma -4.17% | SW-620 colon 4.05% | MCF7 breast 7.98% | HCT-116 colon 3.94%
